The term inhibition denotes how much of the control response was suppressed.

Active and inactive are the calls of the source. The rule behind the calls is not given here.

Pantothenate synthetase (Mycobacterium tuberculosis (strain ATCC 25618 / H37Rv)), sequence (P9WIL5 whole entry, looked up): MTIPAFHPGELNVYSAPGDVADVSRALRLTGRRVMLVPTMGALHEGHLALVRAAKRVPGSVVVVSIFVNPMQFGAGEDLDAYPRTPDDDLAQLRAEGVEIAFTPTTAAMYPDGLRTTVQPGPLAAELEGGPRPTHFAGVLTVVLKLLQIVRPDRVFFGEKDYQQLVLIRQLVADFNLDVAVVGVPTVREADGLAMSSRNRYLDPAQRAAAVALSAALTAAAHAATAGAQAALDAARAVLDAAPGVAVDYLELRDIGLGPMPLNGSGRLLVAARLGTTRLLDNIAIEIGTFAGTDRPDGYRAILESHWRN

This assay concerns the target Pantothenate synthetase (Mycobacterium tuberculosis (strain ATCC 25618 / H37Rv)) (UniProt P9WIL5). The assay is described as follows: Recombinant Mtb pantothenate synthetase (PanC) inhibitors, coupled enzyme, confirmatory (AID 375).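 Note: 0% = full reaction with vehicle and 100% = no enzyme background.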 The note with it: coupled enzyme assay; at 10 µM, hits give high values.
As for `CCOC(=O)CSC1=Nc2ccccc2C2=NC(CC(=O)NCc3cccs3)C(=O)N12` (stereo not given), the inhibition was 4% (inactive).

Turning to `CC1Cc2ccccc2N1C(=O)CSc1nc2ccccc2n1CC(=O)N1CCOCC1` (stereo not given), the inhibition is 0% (inactive). Then `Cc1c(NC(=O)C(C)OC(=O)COc2cccc3c2OC(C)(C)C3)c(=O)n(-c2ccccc2)n1C` (stereo not given), with 5% (inactive); and `CCn1c(C)cc(=S)c2ccccc21`, with 9% (inactive); and `Cc1cc(=O)n(CCO)c(O)c1C#N`, with 0% (inactive). With `CCOc1ccc2cc(C#N)c(SCC(=O)N3CCOCC3)nc2c1`, the inhibition was 0% (inactive).

On to `Cc1cc(C)nc(N2CCC(C(=O)Nc3ccc(Oc4ccccc4)cc3)CC2)n1`, for which the inhibition is 0% (inactive). Turning to `Cc1c(Cl)cccc1N1C(=O)c2ccccc2C1=O`, the inhibition was 0% (inactive). The value for `COc1ccc(C2C3=C(CC(C)(C)CC3=O)Oc3ncn4nc(-c5cccnc5)nc4c32)cc1` (stereo not given) was 0% (inactive); that for `CC(C)C(NC(=O)c1ccccc1NC(=O)c1ccco1)C(=O)O` (stereo not given) was 4% (inactive). As for `O=C(CSc1nc(C2CCCCC2)n(-c2ccccc2)n1)NCCN1C(=O)CSC1=O`, the inhibition was 6% (inactive). For the compound `C=CCn1c(SCC(=O)c2ccc(OC)cc2)nnc1C(C)NC(=O)c1cccs1` (stereo not given), the inhibition is 0% (inactive).

As to `O=c1c(-c2ccccc2)coc2c(CN3CCOCC3)c(O)ccc12`, the inhibition is 6% (inactive). On to `O=C(CSc1nnc(-c2ccccc2Cl)n1Cc1ccco1)Nc1ccc2c(c1)OCCO2`, for which the inhibition was 2% (inactive). Regarding `Cc1ccc(S(=O)(=O)NCCNC(=O)c2ccccc2)cc1`, the inhibition was 4% (inactive).

Regarding `COc1cc(OC)c(C2C(C#N)=C(N)OC3=C2C(=O)CC(C)(C)C3)cc1OC` (stereo not given), the inhibition was 1% (inactive). Turning to `Cc1ccc(N=Cc2ccc(O)cc2O)cc1F`, the inhibition was 0% (inactive). The value for `Cc1n[nH]c(C)c1N1C(=O)c2cccc3cc(Br)cc(c23)C1=O` was 6% (inactive). Consider `COc1ccc(CNC(=O)Cn2nc(C(F)(F)F)c3c2CCC3)cc1`, for which the inhibition is 3% (inactive). The value for `COCCN(CCOC)C(=O)CCn1c(=O)oc2ccccc21` was 0% (inactive); that for `COc1ccc(S(=O)(=O)N2CCCC(C(=O)N3CCCCCC3)C2)cc1` (stereo not given) was 6% (inactive). The value for `CCOc1ccccc1-n1c(SCC(=O)NCc2ccco2)nnc1-c1ccncc1` was 1% (inactive). With `CC(C)COc1nc2ccccc2nc1C(C#N)C(=O)NC1CCCCC1` (stereo not given), the inhibition is 0% (inactive). As for `CC1=NS(=O)(=O)c2cc(Cl)ccc2N1`, the inhibition was 6% (inactive). Then `CCOc1cc(C(=O)Nc2ncccn2)cc(OCC)c1OCC`, with 2% (inactive); and `O=S(=O)(Nc1ccc(Cc2ccncc2)cc1)N1CCCC1`, with 0% (inactive).

Turning to `O=C1c2ccccc2C(=O)N1CC(O)Cn1nnc2ccccc21` (stereo not given), the inhibition was 0% (inactive). Then `COc1cccc(-n2c(C)nc3c(cnn3-c3ccc(Cl)cc3)c2=O)c1`, with 4% (inactive); and `O=C(Nc1cnn(Cc2ccc(Cl)cc2Cl)c1)c1noc2c1CCCC2`, with 4% (inactive). For `O=S(=O)(c1ccc(Oc2ccc(-c3nnco3)cc2)nc1)N1CCC(Cc2ccccc2)CC1`, the inhibition is 0% (inactive). Then `O=c1ccc2cc3c([nH]c4ccc(Br)cc43)oc-2c1O`, with 0% (inactive); and `CC1=C(C(=O)NCc2ccccc2)C(c2ccccc2OCC(N)=O)NC(=O)N1` (stereo not given), with 0% (inactive). Take `CCOC(=O)C1CCN(c2c(NCCCN(CC)c3ccccc3)c(=O)c2=O)CC1`: the inhibition was 0% (inactive). Then `CN1CCc2c(sc3c2c(=O)n(-c2ccccc2)c2nnc(SCc4ccc(F)cc4)n32)C1`, with 0% (inactive); and `Cc1cc(NC(=O)c2cnn3c(C(F)F)cc(C4CC4)nc23)no1`, with 0% (inactive). Then `COc1cccc(C2=Nn3c(nnc3-c3ccccc3O)SC2)c1`, with 1% (inactive); and `O=C(NCC1CCCO1)C1CC(c2ccc(Cl)c(Cl)c2)=NO1` (stereo not given), with 0% (inactive); and `COc1ccc2nc(N3CCC(C)CC3)c(C#N)cc2c1`, with 7% (inactive).

Regarding `CN(C)/C=C1\N=C(c2ccc(Cl)cc2Cl)OC1=O`, the inhibition is 0% (inactive). For the compound `O=C(CSc1nnc(C2COc3ccccc3O2)o1)N1CCCc2ccccc21` (stereo not given), the inhibition was 0% (inactive).

The record behind these values is PubChem BioAssay.
